# N370S GC mod = N370S glucocerebrosidase modulation, Gaucher chaperone candidate. P04062. N370S GC spleen homogenate, 4MU-glucoside fluorescence. Potency, µM (titrated, usually from 59.4 µM), without a hit: at the highest dose activity change, negative = inhibition, actives largely listed as inhibitors. 330,000 compounds, 0.092% hits. AID 2101;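 also: potency is read from the fitted curve at half-maximal effect; 0% = full enzyme activity and -100% = no enzyme basal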
# aGlu spleen mod = inhibits or activates alpha-glucosidase in human spleen homogenate; Potency, µM (doses to about 79.9 µM), for inactives: at the top dose activity change, negative = inhibition, usual class: inhibitors; human spleen homogenate, 4-MU-alpha-glucoside fluorescence; AID 2112; P10253; 240,000 compounds, 0.006% hits;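 also: potency is read from the fitted curve at half-maximal effect; 0% = enzyme with vehicle and -100% = no enzyme basal signal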
#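 Compounds were titrated against alpha-glucosidase in spleen homogenate at pH 5.0, with 1 mM 4-methylumbelliferyl substrate for 40 min at 37 C. Reactions were quenched with pH 10 NaOH/glycine and fluorescence measured.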
# GLA inh pH 4.5 = inhibitors of human alpha-galactosidase A at pH 4.5; 230,000 tested, under 10 active; purified enzyme, 4-MU-alpha-Gal fluorescence, pH 4.5; activity change, negative = inhibition, % at 105 µM; P06280;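 also: 0% = full activity with enzyme and -100% = basal without enzyme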
# Target sequence (P06280 whole entry, looked up): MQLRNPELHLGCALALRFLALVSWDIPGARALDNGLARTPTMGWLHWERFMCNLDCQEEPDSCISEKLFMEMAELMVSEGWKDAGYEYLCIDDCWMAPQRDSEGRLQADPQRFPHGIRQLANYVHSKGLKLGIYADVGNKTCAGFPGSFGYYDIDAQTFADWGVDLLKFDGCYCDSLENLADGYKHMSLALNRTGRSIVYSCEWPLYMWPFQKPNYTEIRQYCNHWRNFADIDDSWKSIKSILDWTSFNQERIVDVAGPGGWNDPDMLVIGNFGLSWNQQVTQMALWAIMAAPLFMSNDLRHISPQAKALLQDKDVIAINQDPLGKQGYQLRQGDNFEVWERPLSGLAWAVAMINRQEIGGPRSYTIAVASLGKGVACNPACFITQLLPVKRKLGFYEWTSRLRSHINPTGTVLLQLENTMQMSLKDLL
# GLA spleen mod = inhibits or activates alpha-galactosidase in human spleen homogenate; P06280; human spleen homogenate, 4MU-alpha-Gal fluorescence, 40 min; Potency, µM (doses to about 80 µM), without a hit: top-dose activity change, negative = inhibition, hits mostly inhibitors; 240,000 compounds, 0.008% hits;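 also: potency is read from the fitted curve at half-maximal effect; 0% = enzyme with vehicle and -100% = no enzyme basal signal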
#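 Spleen homogenate 1 ug + cpd (titration) + 4-MU-alpha-D-galactopyranoside 1 mM; 37C 40 min; 50 mM citrate/phosphate pH 5.0, 0.01% Tween-20; stop pH 10; fluorescence 365/440; AC50 via Hill.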
# GAA inh = blocks human lysosomal alpha-glucosidase. purified human GAA, 4-MU-alpha-glucoside fluorescence. Potency, µM (top dose mostly 76.9 µM), without a hit: at the top dose activity change, negative = inhibition, most hits filed as inhibitors. 200,000 compounds, 0.005% hits. P10253;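 also: potency is read from the fitted curve at half-maximal effect; plate controls were uninhibited enzyme wells for no effect and no-enzyme background for full effect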
#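 Human alpha-glucosidase, 4 nM, pre-mixed with test compounds before 400 uM 4-methylumbelliferyl substrate; 20 min room temperature at pH 5.0. Fluorescence read after pH 10 stop; AC50 values from Hill-equation fits.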
# GAA glycogen = inhibitors or activators of human alpha-glucosidase glycogen cleavage; recombinant GAA, glycogen substrate, Amplex Red glucose oxidase fluorescence; 300,000 compounds, 0.38% hits; Potency, µM (doses to about 76.4 µM), inactives show at the top dose activity change, negative = inhibition, hits mostly inhibitors; P10253; AID 2100;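 also: potency is read from the fitted curve at half-maximal effect; 0% = full enzyme reaction and -100% = no-enzyme basal signal; the screen sought inhibitors and activators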
#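 qHTS, 1536-well; enzyme 4 nM final; cpd up to 77 uM; substrate bovine liver glycogen 30 ug; 50 mM citrate/phosphate pH 5.0, 0.01% Tween-20; 37 C, 40 min; Amplex Red detection 45 min RT; Hill fit → AC50.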
# The depositor's hits bear a star; ? = inconclusive; nt = no result given; [ ] = remark or other dose. This is a sample that favours compounds with a hit; in the whole collection about 0.41% have one here. Calls follow the shape of the dose curve; as a rule, active = well fitted curve in the direction sought with a large enough effect; inconclusive = small, poorly fitted or top-dose-only effect, or another doubt; inactive = no such curve, though single readings can be large; an effect the other way counts as inactive or inconclusive.
SMILES,N370S GC mod,aGlu spleen mod,GLA inh pH 4.5,GLA spleen mod,GAA inh,GAA glycogen
CC(=O)O[C@@H](C)C#C[Si](C)(C)c1ccccc1,-6%,-4%,3,4%,nt,nt
Cc1ccc(NS(=O)(=O)c2ccc(N3CCN(c4ccc(O)cc4)CC3)c([N+](=O)[O-])c2)c(C)c1,14µM*,1%,-8,4%,-4%,?
CCCCCn1c(CN2CCN(c3cccc(Cl)c3)CC2)nc2c1c(=O)n(C)c(=O)n2C,-5%,-1%,-8,5%,?,-11%
O=C(Nc1ccc(F)cc1)c1c(Cl)nc2ccccn12,0%,0%,10,-9%,1%,4%
Cc1cc(N/N=C/c2ccc(O)cc2O)nc(N2CCOCC2)n1,-11%,-2%,-8,5%,-14%,16µM*
CCCN(CCC)C(=O)CSc1nnc2cc(C)c3ccccc3n12,nt,nt,nt,nt,nt,1%[76.3 µM]
C(=N\N1CCN(C2c3ccccc3-c3ccccc32)CC1)/c1cccnc1,nt,-9%,-2,-7%,-5%,-20%
CC1Sc2ccc(S(=O)(=O)CCC(=O)Nc3ccc(C(C)C)cc3)cc2NC1=O (configuration not stated),6.3µM*,nt,nt,nt,nt,nt
Cc1ccn2c(Nc3ccc4c(c3)OCO4)c(-c3ccco3)nc2c1,nt,nt,nt,nt,nt,5µM*
O=C(CCC(=O)N1CCN(c2ccc(O)cc2)CC1)c1cccs1,-6%,0%,8,4%,nt,11µM*
C[C@H]1COC(=O)[C@H]2CCCN2C(=O)[C@@H](C)COC(=O)[C@H]2CCCN2C1=O,9%[12.8 µM],1%[17.4 µM],nt,4%[17.5 µM],nt,nt
Cc1cccc(N/C=C/C(=C(C#N)C#N)N(C)C)c1,7%,-15%,-2,2%,-2%,1%
O=C(CSCc1cnn(-c2ccccc2)c1-n1cccc1)NCc1ccccc1F,nt,nt,nt,nt,nt,-7%[76.3 µM]
C#CCOCCOCCOCCNc1nc(N2CCN(C(=O)CCCCCCCCCCNC(=O)[C@@H](CCSC)n3cc(CCO)nn3)CC2)nc(N2CCN(C(=O)CCCCCCCCCCNC(=O)[C@H](CCCN=C(N)N)n3cc(C[C@@H](C)CC)nn3)CC2)n1,7.9µM*,nt,nt,nt,nt,nt
COc1ccc2c(c1O)-c1ccccc1CCN(C)C2,22%,4%,5,5%,nt,-2%
Cc1cc(=O)oc2c(N)c(O)ccc12,-11%,6%,-1,-24%,-1%,10µM*
O=C(NCCNCCO)C1(C(F)(F)F)CC(CCc2ccccc2)CCCO1 (configuration not stated),?,-7%,nt,-10%,nt,nt
COc1ccccc1CN1CCCC2(CCN(C(=O)c3ccncc3)CC2)C1,20%,-5%,nt,-7%,nt,nt
Cc1nc(N)sc1-c1csc(N(C)c2ccc(O)cc2)n1,-26%,-1%,-18,0%,1%,25µM*
O=C(Cn1cc(S(=O)(=O)Cc2ccccc2Cl)c2ccccc21)NCc1ccccc1Cl,nt,nt,nt,nt,nt,-11%[76.3 µM]
Cc1ccc(NC(=O)CCS(=O)(=O)c2ccc3c(c2)NC(=O)C(C)S3)cc1Cl (configuration not stated),7.9µM*,nt,nt,nt,nt,nt
